Compounds without any hit were thinned out: in the full panel of roughly 83,000, 20% have a hit.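 Single-concentration screen, 48 h exposure, 96-well plates. Endpoint: percent growth. Below 10 = active.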 Unmarked numbers belong to inactive results. The source made the active and inactive calls.
Each molecule was assayed on MDA-MB-468 breast (assay: NCI-60 one-dose screen, 48 h (100 = growth as untreated, 0 = no growth, -100 = all killed)). Details: 10 µM unless noted.
Molecule COc1ccc(NC(=O)CCl)cc1 has a growth of 73.6%.
For COc1cccc2c1C(=O)c1c(O)c3c(c(O)c1C2=O)C[C@](O)(C(=O)CO)C[C@H]3O[C@@H]1C[C@@H](NC(=O)CCCCCN(C)C2(c3ccc(F)cc3)CC3CCC2C3)[C@H](O)[C@@H](C)O1 (some centres not stated), the growth was 4.63% (active).
Work on O=C1[C@H]2Cc3c([nH]c4ccccc34)[C@@H](c3ccc(Cl)cc3)N2C(=O)CN1C1CCN(Cc2c(Cl)cccc2Cl)CC1 yielded a growth of 98.3%.
With COc1cc2cc(Oc3ccc(NC(=O)Nc4ccccc4)cc3)c(C)nc2cc1OCCN1CCCCC1 the growth was 79.5%.
With COc1cc(C(N)=O)cc(OC)c1OC the growth was 103%.
CCOC(=O)c1c2c(c(C)n1Cc1ccc(OC)cc1)-c1oncc1CC2 gave a growth of 97.8%.
In the case of O=C1Nc2ccccc2C1(c1c[nH]c2ccccc12)c1c[nH]c2ccccc12, the growth is reported as -23.3% (active).
Cc1ccc(-c2nnc(SCc3ccc(O)c4ncccc34)o2)cc1 showed a growth of 14.4%.
For CC(=O)Nc1ccc(-c2cc3c(NCc4ccc(F)cc4)ncnc3s2)cc1, the growth was 69.7%.
In the case of COc1ccc(Nc2ncccc2C(=O)NCc2cn(Cc3cccc(Oc4ccccc4)c3)nn2)cc1, the growth is reported as 4.17% (active).
Work on N/C(=N\OC(=O)c1ccccc1)C(C(=O)NOC(=O)c1ccccc1)C1CCCCC1 (configuration not stated) yielded a growth of 80.8%.
C=C(C)[C@@H]1CC[C@]2(C(=O)N[C@@H](Cc3ccccc3)C(=O)OC)CC[C@]3(C)[C@H](CC[C@@H]4[C@@]5(C)CCC(=O)C(C)(C)[C@@H]5CC[C@]43C)[C@@H]12 gave a growth of 84.2%.
